Screening results as filed in PubChem.
Rows were chosen to be rich in hits. Some 4.8% of all compounds tested hit in one or more screens of this group.
SMARCA2 activ: SMARCA2 function activation, primary screen; hit rate 1% among 370,000; MG213 cells, MMTV-luciferase reporter, dexamethasone, overnight; activation, % at 9.1 µM; in the data active = activation above about 7.8%
DAX1 inh-1: inhibits human nuclear receptor DAX1; inhibition, % at 6.75 µM; HEK293 Gal4-DAX1 luciferase reporter, luminescence; AID 504766; hit rate 0.99% among 340,000;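 active = inhibition above the mean over all tested compounds plus 3 SD, cut at about 4.2% in these data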;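 also: inhibition shows as a rise in luminescence from relieved DAX1 repression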
Target sequence (P51843 207-470 limits assumed): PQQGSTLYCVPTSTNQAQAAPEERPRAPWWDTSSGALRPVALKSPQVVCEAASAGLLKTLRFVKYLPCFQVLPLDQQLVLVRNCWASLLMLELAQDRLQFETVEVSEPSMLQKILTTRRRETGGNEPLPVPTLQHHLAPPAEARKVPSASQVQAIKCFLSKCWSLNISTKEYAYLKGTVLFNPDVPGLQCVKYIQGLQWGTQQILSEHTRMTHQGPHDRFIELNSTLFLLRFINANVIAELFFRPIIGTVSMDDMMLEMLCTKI
ssDAF-12 act: activates DAF-12 receptor from parasite S. stercoralis. hit rate 1% among 370,000. activation, % at 6.8 µM. HEK293 ssDAF-12/GRIP1 lit1-tk-luc reporter, luminescence; % of 3 µM dafachronic acid response;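 active = activation above the mean over all tested compounds plus 3 SD, cut at about 0.9% in these data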
DAX1 inh-2: inhibitors of DAX1 repression of SF-1 activated StAR promoter; HEK293T StAR-luciferase reporter, SF-1/DAX-1 repression relief; inhibition, % at 6.8 µM; hit rate 1.1% among 370,000;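 active = inhibition above the mean over all tested compounds plus 3 SD, cut at about 3.6% in these data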;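 also: higher inhibition means more luminescence from relief of DAX-1 repression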
hgDAF12 agonist: activates the H. glycines DAF-12 receptor ligand-binding domain; HEK293 GAL4-hgDAF12 UAS-luciferase reporter, agonist luminescence; normalized to butyrate control; activation, % at 6.8 µM; hit rate 1.8% among 370,000; AID 687014;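 active = activation above a cutoff set at the mean of all screened compounds plus 3 SD, cut at about 10% in these data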
hcDAF-12 act: activates DAF-12 receptor from parasite H. contortus; hit rate 1.4% among 370,000; AID 652067; activation, % at 6.8 µM; HEK293 hcDAF-12 lit1-tk-luc reporter, luminescence; 0% DMSO, 100% Δ7-dafachronic acid;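 active = activation above the mean of all tested compounds plus 3 SD, cut at about 5.5% in these data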
Each line names hits and unclear results; the compound was inactive in the other large screens.

CN1CCN(c2ccccc2NC(=O)c2ccc(Br)o2)CC1	none
COc1ccc(/C=N\Nc2ccccn2)c(OC)c1	hgDAF12 agonist 10.8
COc1ccc(OC)c(-c2nnc3n2N=C(c2ccc(OC)c(OC4CCCC4)c2)CS3)c1	none
N#Cc1ccccc1OCC(=O)NC(=O)NCc1ccco1	DAX1 inh-1 7.0, hgDAF12 agonist 11
CC(=O)NC12CC3CC(CC(CC(=O)O)(C3)C1)C2	none
O=C(O)CN1C(=O)C=CC1=O	DAX1 inh-1 4.7
Cc1c(C(=O)O)sc2nc(-c3cccs3)cc(C(F)(F)F)c12	none
CN1CCN(C(=S)NC(=O)c2cccc([N+](=O)[O-])c2)CC1	none
CC(C)c1ccc(NC(=S)NNC(=O)c2cccs2)cc1	hgDAF12 agonist 11.4
CCCCCn1c(=O)[nH]c2cc(C(=O)NC3CCN(Cc4ccccc4)CC3)ccc2c1=O	DAX1 inh-1 6.5
CC1(C)Cc2nc3sc(C(=O)NCCCO)c(N)c3cc2CO1	DAX1 inh-1 6.5
CCOC(=O)N1CCN(C(=O)C2CCN(C(=O)c3ccc(C(C)(C)C)cc3)CC2)CC1	DAX1 inh-1 4.4
CCOc1cc(-c2nc3ccccc3s2)ccc1O	hgDAF12 agonist 11
COC(=O)c1cc(C(C)c2ccccc2O)n2ccccc12 (stereo not drawn)	none (no result: DAX1 inh-1)
COc1ccc(C(=O)c2[nH]c(N)c(C(=O)c3ccccc3)c2-c2ccc(OC)c(OC)c2)cc1	none (no result: SMARCA2 activ, DAX1 inh-1, DAX1 inh-2)
COc1ccc(C2SCC(C(=O)O)N2C(C)=O)cc1OC (stereo not drawn)	DAX1 inh-1 8.4
CC#CCc1cc2ccccc2c(=O)o1	DAX1 inh-1 4.6
O=C(/C=C/Nc1ccc(F)c(F)c1)c1ccc(Br)cc1	hgDAF12 agonist 12
Cc1nnc(C)n1N=Cc1ccc(O)cc1O	none (no result: DAX1 inh-1)
COC(=O)C[C@@H]1CC[C@H]2[C@H](COc3ccc(NC(=O)c4cccc(C(F)(F)F)c4)cc3C(=O)N2C)O1	none (no result: DAX1 inh-1)
O=C(CCc1ccccc1-c1ccccc1CCNC(=O)c1cccc(F)c1)NCc1ccccc1	none (no result: DAX1 inh-1)
Cc1ccc(OCCCCCN2CCOCC2)c(Cl)c1	DAX1 inh-1 4.9
CC(C)C[C@H](NC(=O)C1CC1)C(=O)N1CCC[C@H]1C(=O)NCc1ccccc1	none (no result: DAX1 inh-1)
COc1ccc(-c2nc(-c3cccnc3)no2)cc1	ssDAF-12 act 1.3, hgDAF12 agonist 11
Cc1cc(C)cc(NC(=O)CSc2nnc(CN3CCOCC3)n2C)c1	DAX1 inh-1 4.4
CCCCCCC(=O)n1ccc2ccc(-c3ccc4ccn(Cc5ccc(OC)cc5)c4c3)cc21	none (no result: DAX1 inh-1)
COC(=O)c1ccc(NC(=S)Nc2ccccn2)cc1	hgDAF12 agonist 12
COc1ccc(OC)c(CN(CC(F)(F)F)S(=O)(=O)c2ccccc2Br)c1	none (no result: DAX1 inh-1)
O=C(C1CCC1)n1ccc2ccc(-c3ccc4ccn(Cc5ccccc5)c4c3)cc21	none (no result: DAX1 inh-1)
COc1ccc(C(=O)N2CCN(CCNC(=O)C(=O)Nc3ccc(F)cc3)CC2)cc1	none
COC(=O)[C@]12CCCCC=C1N(Cc1ccc(OC)cc1)C(=O)[C@@H]2CC(=O)NCC12CC3CC(CC(C3)C1)C2	none (no result: DAX1 inh-1)
CC(CCN1CCC(C(O)(c2ccccc2)c2ccccc2)CC1)Oc1cccc(C(F)(F)F)c1 (stereo not drawn)	hcDAF-12 act 6.4 (no result: DAX1 inh-1)
Cc1ccc(N/N=C(\C#N)C(N)=S)cc1C	none
COc1ccc(CC(NC(C)=O)C(=O)NC2CCN(c3nc(C)cc(C)c3C#N)CC2)cc1 (stereo not drawn)	none
CN1C(=O)C[C@@](C#N)(C(=O)NCC(F)(F)F)[C@H]1c1ccccc1	none (no result: DAX1 inh-1)
Cc1cc(C)cc(OCC(O)CN2CC(C)OC(C)C2)c1 (stereo not drawn)	DAX1 inh-1 6.5
COc1cccc(N2CCN(CC(=O)NCc3ccc(Cl)cc3)CC2)c1	none (no result: DAX1 inh-1)
COC(=O)C1=C(C)N(C)C(=NCc2ccccc2C(F)(F)F)NC1CCc1ccccc1 (stereo not drawn)	none (no result: DAX1 inh-1)
O=S1(=O)c2ccc(N3CCCC3)cc2Oc2ccccc2CN1Cc1cn(Cc2ccccc2C(F)(F)F)nn1	none (no result: DAX1 inh-1)
C#CCOCCOCCOCCNc1nc(N2CCN(C(=O)[C@H](CCCCN)n3cc([C@@H](N)C(C)CC)nn3)CC2)nc(N2CCN(C(=O)[C@H](CCCCN)n3cc([C@@H](N)C(C)CC)nn3)CC2)n1 (stereo partly drawn)	none (no result: SMARCA2 activ, DAX1 inh-1, DAX1 inh-2)
O=C(CC(C(=O)O)c1ccc(Cl)cc1Cl)c1ccc(Cl)cc1 (stereo not drawn)	hcDAF-12 act 5.9
O=C(Nc1nnc(S(=O)(=O)Cc2ccc(F)cc2)s1)c1ccccc1F	ssDAF-12 act 1.3
O=C(CSc1nnc(-c2cccnc2)n1-c1ccccc1)Nc1ccc(OCc2ccccc2)cc1	none (no result: DAX1 inh-1)
CN(C)[C@@H]1CCN(c2cccc3c2S(=O)(=O)N2CC[C@H](C2)O3)C1	none (no result: DAX1 inh-1)
COc1ccc(NC(=O)c2ccco2)cc1NC(=O)COc1ccccc1[N+](=O)[O-]	DAX1 inh-1 4.6
CC(=O)C1(C(=O)NC2CCCC2)CC(c2ccccn2)=NO1 (stereo not drawn)	none (no result: DAX1 inh-1)
COC(=O)C1=C(C)N(C)C(=NCc2ccc3c(c2)OCO3)NC1c1cccc(C(F)(F)F)c1 (stereo not drawn)	none (no result: DAX1 inh-1)
COC(=O)c1[nH]c2ccc(F)cc2c1NS(=O)(=O)c1ccc(F)c(C)c1	none
CCCCCCCCN1C(=O)[C@@H](CC(=O)N2CCC(c3ccccc3)CC2)C[C@@]2(C(=O)OC)C1=C[C@H](COCc1ccccc1)O[C@@H]2C	none (no result: DAX1 inh-1)
CCN(CC)c1ccc(C=NCCc2ccc(S(N)(=O)=O)cc2)cc1	ssDAF-12 act 1.0
COC(=O)C[C@H]1CC[C@@H]2[C@H](COc3ccc(NC(=O)c4cccc(Cl)c4)cc3C(=O)N2C)O1	none (no result: DAX1 inh-1)
Cc1ccc(C(=O)NCCSC(C)(C)C)cc1	DAX1 inh-2 4.0, hgDAF12 agonist 11
CC(NC1CCN(Cc2ccccc2)CC1)c1ccc(F)cc1 (stereo not drawn)	ssDAF-12 act 1.1
CN(C)c1ccc(NC(=O)CCCc2ccccc2)cc1	hgDAF12 agonist 12
CCCOc1ccc(-c2nnc(-c3cccs3)o2)cc1	hgDAF12 agonist 10
COc1cccc(N2C(C(C)=O)=NN(c3ccccc3)C2c2ccc(N3CCOCC3)cc2)c1 (stereo not drawn)	hgDAF12 agonist 10.9
O=C(O)CSc1nnc2n(-c3ccccc3)c(=O)c3ccccc3n12	DAX1 inh-1 5.4
CC1CCN(CCCNS(=O)(=O)c2cc3c(cc2Br)CCN3C(=O)C2CC2)CC1	none (no result: DAX1 inh-1)
C(=N\Nc1nc2ccccc2[nH]1)/c1ccccc1	none
CC(Sc1ccccn1)C(=O)NC1CCCC1 (stereo not drawn)	DAX1 inh-2 4.4
Cc1cc(Cl)ccc1NC(=S)Nc1ccccn1	DAX1 inh-1 4.3
